Measured values taken from the supplement of paper PMC12645437, “Orthogonal IMiD-Degron Pairs Induce Selective Protein Degradation in Cells” (ACS Chemical Biology, 2025).
The full ranking holds about 8,300 sequences; the median of “log2 fold change of degron read counts, EGFP-low vs EGFP+ sorted cells (limma voom), compound-induced degradation” is about -1.1, and the highest 2% start at about 3.2. What follows is part of a selection rich in the highest values, with near analogues and random picks from the rest.

T1: CRBN, Q96SW2
T1 chain: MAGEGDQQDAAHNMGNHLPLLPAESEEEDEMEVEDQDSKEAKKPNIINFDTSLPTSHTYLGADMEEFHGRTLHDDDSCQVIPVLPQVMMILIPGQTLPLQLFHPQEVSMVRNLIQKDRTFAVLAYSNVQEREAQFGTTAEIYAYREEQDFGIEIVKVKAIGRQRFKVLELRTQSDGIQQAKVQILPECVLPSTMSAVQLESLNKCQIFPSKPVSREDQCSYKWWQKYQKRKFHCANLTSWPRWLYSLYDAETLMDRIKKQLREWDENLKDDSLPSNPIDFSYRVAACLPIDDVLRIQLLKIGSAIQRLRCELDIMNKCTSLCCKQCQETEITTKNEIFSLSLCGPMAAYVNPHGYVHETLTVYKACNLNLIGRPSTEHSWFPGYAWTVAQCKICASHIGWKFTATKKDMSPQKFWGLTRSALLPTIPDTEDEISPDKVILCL


Biological target: T1, CRBN, Q96SW2
Test: log2 fold change of degron read counts, EGFP-low vs EGFP+ sorted cells (limma voom), compound-induced degradation; higher = more compound-induced degradation of the degron-EGFP fusion; degrons are variants of IKZF1/3 zinc finger 2; compound dose not given here
Conditions: Jurkat, 18 h
[1] = compound: compound 19 (5-tert-butyl-thalidomide)
[2] = compound: compound 22 (5-morpholino-thalidomide)
[3] = compound: compound 33 (diphenyl IMiD analogue)
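Also: pooled lentiviral library of zinc finger degron-EGFP fusions in mCherry-positive Jurkat cells, FACS-sorted after compound exposure, with degron abundance counted by next-generation sequencing.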

| Sequence | log2 fold change of degron read counts [1] | log2 fold change of degron read counts [2] | log2 fold change of degron read counts [3] | log2 fold change of degron read counts (compound: thalidomide) |
| --- | --- | --- | --- | --- |
| FRCEICGAHFTQKGNLLRHIKL [46F_47R_49E_50I_52G_53A_54H_55F_67L_, Q9UKT9] | -0.542 | -0.83 | 0.979 | 0.735 |
| LDCEICGFNCTQKGNLLRHIKL [46L_47D_49E_50I_52G_53F_54N_55C_67L_, Q9UKT9] | -1.97 | -2.54 | -2.01 | -1.74 |
| FICEVCGAAFTQKGNLLRHIKL [46F_47I_49E_50V_52G_53A_54A_55F_67L_, Q9UKT9] | 0.0772 | 3 | 2.31 | 3.04 |
| FECEVCGAAFTQKGNLLRHIKL [46F_47E_49E_50V_52G_53A_54A_55F_67L_, Q9UKT9] | 2.56 | -0.651 | 1.75 | 2.51 |
| FLCEVCGAAFTQKGNLLRHIKL [46F_47L_49E_50V_52G_53A_54A_55F_67L_, Q9UKT9] | 1.91 | 0.166 | 1.52 | 1.55 |
| FFCPVCGAAFTQKGNLLRHIKL [46F_47F_49P_50V_52G_53A_54A_55F_67L_, Q9UKT9] | 2.88 | 2.91 | 2.41 | 1.09 |
| FVCEVCGAAFTQKGNLLRHIKL [46F_47V_49E_50V_52G_53A_54A_55F_67L_, Q9UKT9] | 1.64 | 3.28 | 2.3 | 3.36 |
| FFCEVCGAAFTQKGNLLRHIKL [46F_47F_49E_50V_52G_53A_54A_55F_67L_, Q9UKT9] | 3.47 | 3.39 | 2.35 | 1.61 |
| FRCEVCGAAFTQKGNLLRHIKL [46F_47R_49E_50V_52G_53A_54A_55F_67L_, Q9UKT9] | 2.61 | 2.62 | 2.86 | 2.62 |
| FACEVCGAAFTQKGNLLRHIKL [46F_47A_49E_50V_52G_53A_54A_55F_67L_, Q9UKT9] | 3.64 | 2.99 | 1.02 | 1.31 |
| FICNVCGAQFTQKGNLLRHIKL [46F_47I_49N_50V_52G_53A_54Q_55F_67L_, Q9UKT9] | -1.95 | 0.393 | 2 | 0.761 |
| FWCEQCGAIFTQKGNLLRHIKL [46F_47W_49E_50Q_52G_53A_54I_55F_67L_, Q9UKT9] | -0.201 | 0.552 | 0.154 | -1.07 |
| FSCEVCGAIFTQKGNLLRHIKL [46F_47S_49E_50V_52G_53A_54I_55F_67L_, Q9UKT9] | 1.27 | 0.887 | 1.42 | 0.379 |
| FICEVCGAIFTQKGNLLRHIKL [46F_47I_49E_50V_52G_53A_54I_55F_67L_, Q9UKT9] | -1.14 | 0.0357 | 2.04 | 1.14 |
| FYCEVCGAIFTQKGNLLRHIKL [46F_47Y_49E_50V_52G_53A_54I_55F_67L_, Q9UKT9] | 2.89 | 3.45 | 2.43 | 0.38 |
| FVCEVCGAIFTQKGNLLRHIKL [46F_47V_49E_50V_52G_53A_54I_55F_67L_, Q9UKT9] | -1.03 | -0.779 | 1.43 | 1.47 |
| FQCEVCGAIFTQKGNLLRHIKL [46F_47Q_49E_50V_52G_53A_54I_55F_67L_, Q9UKT9] | -1.13 | 3.07 | 2.65 | 3.7 |
| FRCEVCGAIFTQKGNLLRHIKL [46F_47R_49E_50V_52G_53A_54I_55F_67L_, Q9UKT9] | -1.36 | -1.29 | 0.815 | 1.07 |

| Sequence | log2 fold change of degron read counts [1] | log2 fold change of degron read counts [2] | log2 fold change of degron read counts [3] | log2 fold change of degron read counts (compound: thalidomide) |
| --- | --- | --- | --- | --- |
| FCCSVCGHLFTQKGNLLRHIKL [46F_47C_49S_50V_52G_53H_54L_55F_67L_, Q9UKT9] | -2.25 | -2.38 | -2.22 | -2.25 |
| FRCEQCGAGFTQKGNLLRHIKL [46F_47R_49E_50Q_52G_53A_54G_55F_67L_, Q9UKT9] | -0.467 | -1.48 | 0.986 | -0.649 |
| FSCNVCGAEFTQKGNLLRHIKL [46F_47S_49N_50V_52G_53A_54E_55F_67L_, Q9UKT9] | -1.82 | -2 | -0.491 | -1.04 |
| FLCNQCGHTFTQKGNLLRHIKL [46F_47L_49N_50Q_52G_53H_54T_55F_67L_, Q9UKT9] | -2.86 | -3.5 | -3.07 | -2.79 |
| FICSVCGHTFTQKGNLLRHIKL [46F_47I_49S_50V_52G_53H_54T_55F_67L_, Q9UKT9] | -2.11 | -2.3 | -3.14 | -2.67 |
| FFCDICGATFTQKGNLLRHIKL [46F_47F_49D_50I_52G_53A_54T_55F_67L_, Q9UKT9] | 2.91 | 2.77 | 0.337 | -0.566 |
| FQCEVCGASFTQKGNLLRHIKL [46F_47Q_49E_50V_52G_53A_54S_55F_67L_, Q9UKT9] | 2.49 | 2.89 | 2.13 | 3.53 |
| FYCEVCGASFTQKGNLLRHIKL [46F_47Y_49E_50V_52G_53A_54S_55F_67L_, Q9UKT9] | 3.7 | 3.86 | 2.94 | 1.59 |
| FVCEVCGASFTQKGNLLRHIKL [46F_47V_49E_50V_52G_53A_54S_55F_67L_, Q9UKT9] | 1.21 | 2.91 | 2.54 | 3.54 |
| FQCEVCGADFTQKGNLLRHIKL [46F_47Q_49E_50V_52G_53A_54D_55F_67L_, Q9UKT9] | -0.53 | -0.0138 | 1.04 | 3.09 |
| FACNVCGASFTQKGNLLRHIKL [46F_47A_49N_50V_52G_53A_54S_55F_67L_, Q9UKT9] | 1.32 | 0.642 | -0.249 | -1.16 |
| FACEVCGASFTQKGNLLRHIKL [46F_47A_49E_50V_52G_53A_54S_55F_67L_, Q9UKT9] | 3.87 | 2.73 | 0.799 | 1.03 |
| FMCEVCGASFTQKGNLLRHIKL [46F_47M_49E_50V_52G_53A_54S_55F_67L_, Q9UKT9] | 1.39 | 1.79 | 2.94 | 2.05 |
| FRCEVCGASFTQKGNLLRHIKL [46F_47R_49E_50V_52G_53A_54S_55F_67L_, Q9UKT9] | 2.07 | 1.56 | 2.15 | 2.07 |
| FCCNVCGASFTQKGNLLRHIKL [46F_47C_49N_50V_52G_53A_54S_55F_67L_, Q9UKT9] | 0.743 | 0.454 | 0.99 | 0.32 |
| FHCEVCGASFTQKGNLLRHIKL [46F_47H_49E_50V_52G_53A_54S_55F_67L_, Q9UKT9] | 2.93 | 2.64 | 1.35 | 0.198 |
| FICEVCGASFTQKGNLLRHIKL [46F_47I_49E_50V_52G_53A_54S_55F_67L_, Q9UKT9] | 0.0302 | 2.88 | 2.44 | 2.95 |
